# Experimental data: ChEMBL document CHEMBL3433997, “St. Jude Leishmania screening dataset” (2016)
# Key:
# Type in all cases: functional
# [1] = biological target: Solute carrier family 2, facilitated glucose transporter member 1 (Homo sapiens) (UniProt P11166); assay: ST_JUDE_LEISH: Cytotoxicity at 2uM final concentration against transgenic Leishmania Mexicana promastigotes LmGLUT1 that are glucose transport deficient and complemented with the human glucose transporter GLUT1. Activity is measured by DNA content using SYBR green in vitro
# Chain of Solute carrier family 2, facilitated glucose transporter member 1 (Homo sapiens) (P11166 whole entry): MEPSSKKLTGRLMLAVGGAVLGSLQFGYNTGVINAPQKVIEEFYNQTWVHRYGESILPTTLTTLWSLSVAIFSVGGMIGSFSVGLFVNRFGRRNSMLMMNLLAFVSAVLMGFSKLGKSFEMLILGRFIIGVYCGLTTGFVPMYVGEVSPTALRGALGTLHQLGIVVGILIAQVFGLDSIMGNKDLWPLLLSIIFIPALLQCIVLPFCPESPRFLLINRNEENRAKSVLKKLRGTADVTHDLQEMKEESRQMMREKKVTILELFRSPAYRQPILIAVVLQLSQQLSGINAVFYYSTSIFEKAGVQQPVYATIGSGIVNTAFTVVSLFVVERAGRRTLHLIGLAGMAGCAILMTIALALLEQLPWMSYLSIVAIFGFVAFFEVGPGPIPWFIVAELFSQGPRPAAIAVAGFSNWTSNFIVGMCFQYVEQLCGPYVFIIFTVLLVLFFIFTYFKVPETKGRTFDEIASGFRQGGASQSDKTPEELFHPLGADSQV
# [2] = biological target: Hexose transporter 1 (Plasmodium falciparum) (UniProt O97467); assay: ST_JUDE_LEISH: Cytotoxicity at 2uM final concentration against transgenic Leishmania Mexicana promastigotes LmPfHT that are glucose transport deficient and complemented with the Plasmodium falciparum hexose transporter. Activity is measured by DNA content using SYBR green in vitro
# [3] = biological target: Glucose transporter (Leishmania mexicana) (UniProt O61059); assay: ST_JUDE_LEISH: Cytotoxicity at 2uM final concentration against transgenic Leishmania Mexicana promastigotes LmGT2 that are glucose transport deficient and complemented with the L. Mexicana glucose transporter 2. Activity is measured by DNA content using SYBR green in vitro
SMILES,inhibition [1] [%],inhibition [2] [%],inhibition [3] [%]
CO/C(=C\C=C\c1cc2cc(Cl)c(Cl)cc2[nH]1)C(=O)NCCCN1CCN(Cc2ccccc2)CC1,2.32,0.91,2.11
CCN(CC)CCN(Cc1ccc(-c2ccc(C(F)(F)F)cc2)cc1)C(=O)Cn1c(CCc2ccc(F)c(F)c2)nc(=O)c2ccccc21,1.89,0.22,1.08
O=C(Nc1ccc(OC(F)(F)F)cc1)Nc1ccc([N+](=O)[O-])cc1,1.82,2.15,1.9
Cc1ccc(NC(=O)c2ccc(C(=O)NC3CCN(CC4CCCCC4)CC3)cc2)cc1,2.26,3.07,1.65
COc1cccc(-c2ccc(C(=O)NC3CCN(Cc4ccc(C(C)(C)C)cc4)CC3)s2)c1,0.02,0.82,-1.18
COc1nc(Nc2cccc(C)c2)nc(OC)n1,-0.24,0.66,0.95
CCN(C(=O)CSc1cc(C)c2cc(C)cc(C)c2n1)C1CCS(=O)(=O)C1 (stereo unspecified),0.63,0.78,-0.42
COc1ccc(CCNCc2cc3c(C(C)(C)C)nn(-c4ccc(Cl)cc4)c3[nH]c2=O)cc1OC,-2.79,-2.78,-5.42
CCN(CC)c1ccc(C(=O)Cn2ccc(=N)cc2)cc1,1.35,-0.06,0.82
O=C(Nc1ccc(-c2cccc(-c3nc4cc(F)ccc4[nH]3)c2)cc1)Nc1ccc(F)c(F)c1F,5.34,7.02,6.78
O=C(Nc1cccc(C(F)(F)F)c1)N1CCOC(CCN2CCC(c3ccccc3)CC2)(c2ccc(Cl)c(Cl)c2)C1 (stereo unspecified),1.69,1.44,0.72
CC(=O)NCCNCc1cccc(C(=O)NCc2cccc(C(F)(F)F)c2)c1,3.26,5.92,4.88
